# PubChem BioAssay AID504467 (National Center for Advancing Translational Sciences (NCATS), 2011)
# In all, about 330,000 compounds went through this assay and about 7,700 (2.3%) were called active. Inconclusive results (about 26%) are left out. Calls come from the whole dose curve; as a rule, active = well fitted inhibition curve with a large enough effect; inconclusive = small, poorly fitted or top-dose-only effect, or effect the other way; inactive = flat fitted curve, though single readings scatter. The entries come from a sample that favours actives as a whole. A call without a number means that no potency is given here.
# Test: qHTS screen for small molecules that inhibit ELG1-dependent DNA repair in human embryonic kidney (HEK293T) cells expressing luciferase-tagged ELG1; note: nearly all actives have a fitted effect of over 55% in size
# Details: HEK293T ELG1-luciferase reporter, luminescence, 16 h, DNA damage induced by 5-fluorouridine; series mostly up to 46.1 µM
# Procedure, shortened: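 DMSO vehicle served as the neutral condition. Each well held 2,000 cells given 5-fluorouridine plus compound; after 16 hr at 37 °C/5% CO2, ONE-Glo was added and luciferase measured 30 min later.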
# Potency is the fitted concentration of half-maximal effect.
row,SMILES,Potency
1,Cc1nc2ccccc2c(=O)n1Cc1ccc([N+](=O)[O-])cc1,inactive
2,Cc1ccc2c(CN3CCN(S(=O)(=O)c4ccccc4C(F)(F)F)CC3)cc(=O)oc2c1,17.8 µM (active)
3,COc1ccc(-n2cnnc2SCC(=O)Nc2cccc(S(N)(=O)=O)c2)cc1,inactive
4,Cc1ccc2nc(SCC(=O)N3CC(C)OC(C)C3)nc(=O)n2c1 (stereo unspecified),inactive
5,CCC(=O)Nc1ccc(C(=O)CSc2nnc(CNc3ccc(Cl)cc3)o2)cc1OC,11.6 µM (active)
6,O=C(O)c1ccc(NC(=O)c2cn(-c3ccccc3)nc2-c2ccc(Cl)cc2)cc1,inactive
7,C=CCn1c(SCn2nnc3ccccc3c2=O)nnc1-c1ccc(Cl)cc1,inactive
8,COc1ccccc1CNC(=O)C1CCCN(S(=O)(=O)c2cccc3cccnc23)C1 (stereo unspecified),inactive
9,O=C(Nc1ccccc1-c1ccccc1)c1cccs1,inactive
10,Cc1cccc(OCC(O)Cn2c(N3CCCCC3)nc3c2c(=O)[nH]c(=O)n3C)c1 (stereo unspecified),inactive
11,CN(C)CCCNC(=O)c1ccc2[nH]c3ccccc3c2c1,inactive
12,Cc1ccc(NC(=S)N(CCN2CCCCC2)Cc2ccco2)cc1C,inactive
13,O=S(=O)(NC1CCCCC1N1CCN(c2ccccc2F)CC1)c1ccccc1 (stereo unspecified),inactive
14,COc1ccc(N(Cc2ccc(N(C)C)cc2)C(=O)c2ccc(S(C)(=O)=O)cc2)cc1,inactive
15,COc1ccc(NC(=O)c2cccc(NC(=O)c3ccco3)c2)c(OC)c1,18.4 µM (active)
16,CCCc1cc(=O)oc2cc(OCC(=O)Nc3ccc(CN4CCOCC4)cc3)c(Cl)cc12,inactive
17,CCCSc1nc2c(c(=O)[nH]c(=O)n2C)n1CCc1ccccc1,inactive
18,CCCC(=O)Nc1cccc(NC(=S)NC(=O)C(C)Oc2ccc(Cl)cc2Cl)c1 (stereo unspecified),20.6 µM (active)
19,CN(CC1CCCO1)S(=O)(=O)c1ccc(C(=O)Nc2ccc(F)cc2)cc1 (stereo unspecified),4.11 µM (active)
20,Oc1ccc(N=Cc2c(O)ccc3ccccc23)cc1,inactive
21,CCOc1ccc(C(=O)NCC(=O)N2CCN(c3ccc(C(F)(F)F)cn3)CC2)cc1,inactive
22,COc1cccc(NC(=O)CN2CCN(CC(=O)Nc3ccccc3Cl)CC2)c1,inactive

row,SMILES,Potency
1,COc1ccc(-c2cc(C(=O)n3cnc4ccccc43)c3ccccc3n2)cc1,inactive
2,CCOC(CNC(=O)C1CCN(S(=O)(=O)c2ccc3nc4c(c(C(=O)O)c3c2)CC(C)CC4)CC1)OCC (stereo unspecified),inactive
3,O=C(Nc1ccc(N2CCOCC2)c(Cl)c1)c1ccc(S(=O)(=O)N2CCOCC2)cc1,inactive
4,CCC(=O)OCCNc1nc(-c2ccccc2)nc2ccccc12,inactive
5,CC(C)(C)OC(=O)C1=C(CO)CS[C@@H]2[C@H](NC(=O)Cc3ccccc3)C(=O)N12,inactive
6,Cc1cc(NC(=O)CCN2CCN(Cc3ccccc3)CC2)ccc1Br,inactive
7,CCOc1ccc(-n2c(O)c(/C=N/Nc3nnc(C)c(=O)[nH]3)c3ccccc3c2=O)cc1,inactive
8,C=C(C)COc1ccc(-c2ncncc2-c2ccc(OC)cc2)c(O)c1,16.4 µM (active)
9,COc1ccccc1/C=N\Nc1cc(C)nc(-n2nc(C)cc2C)n1,23.1 µM (active)
10,COc1ccc(-c2cc(C(=O)N(C)Cc3ccccc3)c3ccccc3n2)cc1,23.1 µM (active)
11,CC[C@]1(c2ccccc2OC)C(=O)N(C(=O)OC)N1C(=O)OC,inactive
12,Cc1ccc(S(=O)(=O)N2CCOCC2)cc1NC(=O)CSc1nnc(N)s1,inactive
13,CSc1ncccc1C(=O)NCC(c1ccco1)N1CCCCC1 (stereo unspecified),inactive
14,O=C(CSc1nnc(COc2ccc(Cl)cc2)n1Cc1ccco1)N1CCNC1=O,inactive
15,COC(=O)[C@]1(Cc2ccccc2)N[C@H](CN(C)S(=O)(=O)c2ccc(OC(F)(F)F)cc2)[C@@H]2C(=O)N(Cc3ccccc3)C(=O)[C@@H]21,inactive
16,O=C(CSc1nc2ccccc2c(=O)n1Cc1ccc(F)cc1)NCC1CCCO1 (stereo unspecified),inactive
17,CN(C(=O)Cn1nnc(-c2ccc(F)cc2)n1)C1CCS(=O)(=O)C1 (stereo unspecified),inactive
18,CN(CCC(=O)Nc1cc(S(=O)(=O)N(C)C)ccc1Cl)CC(=O)Nc1ccc(F)cc1,inactive
19,CC(C#N)(NC(=O)CN1CCN(S(=O)(=O)c2cc(C(F)(F)F)ccc2Cl)CC1)C1CC1 (stereo unspecified),inactive
20,Cc1cc(Nc2ccc(Cl)cc2)nc(N2CCOCC2)n1,inactive
21,COc1ccc(C(=O)NCC(=O)N/N=C/c2ccc([N+](=O)[O-])s2)cc1OC,8.2 µM (active)
22,CC(=O)N1CCOc2ccc(S(=O)(=O)N3CCN(c4cccc(C(F)(F)F)c4)CC3)cc21,inactive

row,SMILES,Potency
1,CCCn1c(SCC(=O)N2CCc3ccccc32)nnc1-c1ccncc1,inactive
2,COc1ccc(CN2C(CC(=O)Nc3cccnc3)c3ccc(C(F)(F)F)cc3S2(=O)=O)cc1 (stereo unspecified),inactive
3,O=S(=O)(c1ccc(F)cc1)N1CCN(Cc2ccccc2C(F)(F)F)CC1,inactive
4,O=C(NCCc1ccc(F)cc1)c1ccc(S(=O)(=O)N2CCCCC2)cc1,inactive
5,COc1ccc(CSc2nc(N3CCOCC3)c3c(c2C#N)CC(C)(C)OC3)cc1,0.92 µM (active)
6,COc1ccc(N(Cc2cc3ccc(C)cc3[nH]c2=O)S(=O)(=O)c2ccccc2)cc1,inactive
7,COc1cc([N+](=O)[O-])ccc1NC(=S)N1CCN(c2ccccn2)CC1,inactive
8,COc1ccc(C(=O)NCc2ccc(Cl)cc2)cc1S(=O)(=O)N1CCCC1,inactive
9,Cc1ccc(S(=O)(=O)NC[C@H]2O[C@@H](n3cnc4c(N)ncnc43)[C@H](O)[C@@H]2O)s1,inactive
10,COCCCNc1nc2c(-c3cccc(C(F)(F)F)c3)nnn2c2ccccc12,inactive
11,COc1ccc(NC(=O)COC(=O)c2n[nH]c3ccccc23)c(OC)c1,inactive
12,O=C(CSc1nc2nccnc2c(=O)n1Cc1cccs1)Nc1ccccc1F,inactive
13,CCOc1cccc(NC(=O)C2CCCN(S(=O)(=O)c3ccc(OC)cc3)C2)c1 (stereo unspecified),23.1 µM (active)
14,CC(/C=C/c1ccccc1)=N\NC(=O)C1CC1(C)c1ccccc1 (stereo unspecified),23.1 µM (active)
15,CN(C(=O)CSc1nnc(-c2ccc3c(c2)OCO3)o1)C1CCS(=O)(=O)C1 (stereo unspecified),inactive
16,CNS(=O)(=O)c1cccc(C(=O)OCC(=O)N2c3ccccc3NC(=O)C2(C)C)c1,inactive
17,CCN(CC)S(=O)(=O)c1cc(C(=O)Nc2cc(S(=O)(=O)N3CCOCC3)ccc2N2CCCC2)ccc1F,inactive
18,COc1ccc(NC(=O)C2CCC(CNC(=O)[C@@H]3Cc4ccccc4CN3)CC2)cc1 (stereo partly specified),inactive
19,Cc1ccc(C)c(N2CCN(C(=O)CCCCCn3c(=S)[nH]c4ccc(N5CCOCC5)cc4c3=O)CC2)c1,5.8 µM (active)
20,O=C(CNC(=O)c1n[nH]c2ccccc12)Nc1cc(Cl)ccc1Cl,inactive
21,COc1ccc(NC(=O)C2CCN(S(=O)(=O)c3ccc4[nH]c(=O)oc4c3)CC2)c(OC)c1,inactive
22,O=C(Nc1ccncc1)c1ccc(Cl)c([N+](=O)[O-])c1,inactive

row,SMILES,Potency
1,Cc1cccc(NC(=O)N(Cc2cc3cc(C)cc(C)c3[nH]c2=O)CC2COCCO2)c1 (stereo unspecified),11.6 µM (active)
2,O=C(NCCc1ccco1)C(=O)NCCC1CCCCN1S(=O)(=O)c1ccccc1 (stereo unspecified),inactive
3,COc1ccc(NC(C)=O)cc1NC(=O)CN1CCN(c2ccccn2)CC1,inactive
4,CC(=O)NCCn1c(SCC(=O)Nc2ccc(C)cc2)nc2ccccc2c1=O,inactive
5,CCc1nc(SCC(=O)Nc2ccccc2OC)n[nH]1,inactive
6,COc1ccc(C(=O)NC(=S)Nc2ccccc2N2CCN(S(C)(=O)=O)CC2)cc1OC,14.6 µM (active)
7,Cc1cccc(NC(=O)Nc2ccc(OCc3ccccc3)cc2)n1,inactive
8,COc1ccc(OCCCON2C(=O)c3ccccc3C2=O)cc1,inactive
9,COc1ccc(-c2cc(C(=O)NCc3ccco3)no2)cc1OC,inactive
10,COc1ccc(NC(=O)CN(C)C(=O)c2cc(C3CC3)nn2-c2ccccc2)cc1,inactive
11,CC12CCC(C(=O)N3CCN(c4ncccn4)CC3)(c3nc4ccccc4nc31)C2(C)C (stereo unspecified),4.11 µM (active)
12,COc1ccc(NC(=O)c2sc(N)nc2-c2ccccc2)cc1,inactive
13,CCN(CC)C(=O)[C@H]1CC(CC(=O)NCc2ccco2)C(=O)N2CCc3c([nH]c4ccccc34)[C@]12C (stereo partly specified),inactive
14,CC(C)[C@H](NC(=O)N1c2ccccc2NC(=O)[C@@H]1C(C)C)C(=O)N[C@H](C(=O)O)c1ccccc1,inactive
15,Cn1nnnc1SCC(=O)Nc1cccc(S(=O)(=O)N2CCCCC2)c1,inactive
16,O=C(c1cccs1)n1nc(NCc2ccccc2)nc1NCc1ccccc1,25.9 µM (active)
17,O=C(O)CCCn1c(=O)c2cccn2c2ccc(F)cc21,inactive
18,CN(CC(=O)Nc1ccc(OC(F)F)cc1)S(=O)(=O)/C=C/c1ccccc1,inactive
19,O=c1[nH]cccc1-c1nc2ccccc2n1Cc1ccc(Cl)cc1,inactive
20,COc1ccc(S(=O)(=O)N2CCCCC2)cc1Br,inactive
